Bioassay records as filed in PubChem BioAssay.
RORg inh: blocks mouse ROR gamma transcriptional activity; Potency, µM (highest dose often 53.6 µM), inactives show top-dose activity change, negative = inhibition, most hits filed as inhibitors; P51450; Drosophila S2 Gal4-RORgamma UAS-luciferase reporter, 20 h; 5.4% of 310,000 active; also: nearly all actives have a fitted effect of over 60% in size
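Stable Schneider cell line, Gal4 DNA-binding domain fused to ROR gamma, UAS-luciferase. Cmpd 1 hr RT → CuSO4 700 uM final → 20 hr RT → luciferase reagent 10 min → luminescence.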
DT40 TDP1 CPT: growth inhibition of DT40 Tdp1-/-;hTDP1 cells with camptothecin (screen for TDP1 inhibitors); chicken DT40 Tdp1-/-;hTDP1 cells + 20 nM CPT, ATP luminescence, 48 h; Potency, µM (top dose mostly 46.2 µM), inactives show top-dose activity change, negative = growth inhibition, hits mostly inhibitors; 12% of 420,000 active; AID 686979; also: nearly all actives have a fitted effect of over 55% in size
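Cell growth measured by CellTiter-Glo luminescence after a minimum 48 h, 37 C compound exposure with 20 nM CPT in Tdp1-knockout DT40 cells stably expressing hTDP1, seeded 400/well; qHTS titration format.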
ALOX12 inh: ALOX12 (human) lipoxygenase inhibition | purified 12hLO, xylenol orange hydroperoxide absorbance | Potency, µM (top dose mostly 108 µM), for inactives: top-dose activity change, negative = inhibition, hits mostly inhibitors | 1.1% of 580,000 active | AID 1671190
Target sequence (P18054 whole entry, looked up): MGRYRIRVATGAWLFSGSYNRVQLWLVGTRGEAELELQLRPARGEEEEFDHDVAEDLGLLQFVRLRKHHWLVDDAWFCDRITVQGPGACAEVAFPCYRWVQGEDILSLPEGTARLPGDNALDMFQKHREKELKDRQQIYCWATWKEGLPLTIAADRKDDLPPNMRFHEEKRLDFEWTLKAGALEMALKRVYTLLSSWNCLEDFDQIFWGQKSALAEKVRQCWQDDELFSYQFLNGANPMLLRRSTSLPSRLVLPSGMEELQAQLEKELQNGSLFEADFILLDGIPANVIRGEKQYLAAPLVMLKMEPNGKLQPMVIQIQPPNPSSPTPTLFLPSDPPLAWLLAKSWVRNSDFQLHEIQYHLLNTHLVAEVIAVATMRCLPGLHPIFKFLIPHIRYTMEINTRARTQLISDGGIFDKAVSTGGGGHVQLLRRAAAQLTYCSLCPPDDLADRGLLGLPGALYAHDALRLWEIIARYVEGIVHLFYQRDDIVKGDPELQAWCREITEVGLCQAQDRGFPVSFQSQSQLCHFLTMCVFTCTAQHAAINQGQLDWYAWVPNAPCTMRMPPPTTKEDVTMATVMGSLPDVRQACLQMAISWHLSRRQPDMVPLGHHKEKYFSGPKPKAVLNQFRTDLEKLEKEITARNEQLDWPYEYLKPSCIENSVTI
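Hydroperoxide product was detected by ferrous iron/xylenol orange as the 573 to 405 nm absorbance ratio. Arachidonic acid at 40 uM (final) was turned over for 30 min at room temperature by 150 nM human 12hLO, pH 7.0 Hepes buffer, after 15 min compound preincubation.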
DT40 TDP1 no CPT: qHTS for Inhibitors of human tyrosyl-DNA phosphodiesterase 1 (TDP1): qHTS in cells in absence of CPT; DT40 Tdp1-/- hTDP1 cells, no CPT, ATP luminescence, 48 h; Potency, µM (series often up to 46.2 µM), without a hit: at the highest dose activity change, negative = growth inhibition, usual class: inhibitors; 15% of 420,000 active; AID 686978, 2013; also: nearly all actives have a fitted effect of over 55% in size
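Chicken DT40 Tdp1-/- cells complemented with human TDP1, screened without camptothecin (DMSO vehicle only), 400 cells/well. Compounds pin-transferred, cells incubated at 37 °C for at least 48 hr. Growth read as ATP-dependent luminescence (CellTiter-Glo, 30 min at RT).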
ELG1 DNA repair: inhibitors of ELG1-dependent DNA repair in HEK293T cells; HEK293T ELG1-luciferase reporter, luminescence, 16 h; DNA damage induced by 5-fluorouridine; Potency, µM (highest dose often 46.1 µM), for inactives: at the top dose activity change, negative = inhibition, most hits filed as inhibitors; 2.3% of 330,000 active; also: nearly all actives have a fitted effect of over 55% in size
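DMSO vehicle served as the neutral condition. Each well held 2,000 cells given 5-fluorouridine plus compound; after 16 hr at 37 °C/5% CO2, ONE-Glo was added and luciferase measured 30 min later.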
Gal4-VP16 FLuc: inhibits Gal4-VP16 luciferase reporter, ROR gamma counter-screen; Drosophila S2 Gal4-VP16 UAS-luciferase, luminescence, 20 h; Potency, µM (doses to about 53.6 µM), for inactives: top-dose activity, negative = inhibition, usual class: inhibitors; 3.5% of 310,000 active; AID 2546;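 also: Gal4-VP16 expression switched on by copper sulfate through the metallothionein promoter; nearly all actives have a fitted effect of over 50% in size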
Numbers without * were called inactive; i = inactive; ? = inconclusive; nt = no result shown; [ ] = another dose, or the depositor's remark. Compounds with a hit are over-represented: about 15% of the library has one in this group of screens. Calls follow the shape of the dose curve; as a rule, active = well fitted curve in the direction sought with a large enough effect; inconclusive = small, poorly fitted or top-dose-only effect, or another doubt; inactive = no such curve, though single readings can be large; an effect the other way counts as inactive or inconclusive. % is scaled to controls: 0 for no effect and ±100 for the full control effect; potency is read from the fitted curve at half-maximal effect.

SMILES	RORg inh	DT40 TDP1 CPT	ALOX12 inh	DT40 TDP1 no CPT	ELG1 DNA repair	Gal4-VP16 FLuc
CCCn1nc(NC(C)=O)c2cc3cccc(C)c3nc21	-9%	?	15%	?	?	4%
CC(C)OC(=O)CC(=O)CSc1nc2c(cc1C#N)CCC2	?	?	0%	8.2µM*	?	?
COc1ccccc1NC(=S)N(CCCN1CCOCC1)Cc1cn(C)c2ccccc12	?	15µM*	19%	16µM*	-30%	-9%
O=C1CCN(S(=O)(=O)c2cccs2)CCCCCCN1	nt	nt	7%	nt	nt	nt
CC(C)(Oc1nn(CC2CCOCC2)c2ccccc12)C(=O)NCCc1ccccc1	nt	nt	9%[176 µM]	nt	nt	nt
Cc1ccc(-c2nc(C(=O)N3CCN(c4ccc(C)cc4)CC3)no2)cc1	nt	nt	-5%	nt	nt	nt
CCOC(=O)N1CCN(S(=O)(=O)c2ccc(Br)s2)CC1	?	?	170%	13µM*	0%	-11%
Cc1cc(S(=O)(=O)NCCO)c(C(C)C)cc1Br	nt	nt	3%	nt	nt	nt
O=C(CCCn1c(=S)[nH]c2ccccc2c1=O)N1CCCCC1	?	-4%	-8%	?	-2%	?
NC(=O)N/N=C/c1c(O)ccc2oc3c(c12)CCCC3	2%	?	-15%	?	-19%	2%
Cc1cccc(-c2nc3c(cnn3-c3ccccc3)c(=O)n2-c2ccc(Br)cc2)c1	nt	?	5%	18µM*	nt	nt
CC(=O)c1ccc(-c2ccc(C(=O)O)o2)cc1	nt	nt	-6%	nt	nt	nt
CN(C)c1ccc(NCc2cccc(Br)c2)cc1	nt	nt	7.9µM*	nt	nt	nt
Oc1ccc2ccccc2c1C=NC12CN3CCN(CN(C3)C1)C2	-41%	13µM*	8%	?	-1%	7%
COc1cc(CN2CCC(Cc3ccccc3)CC2)c([N+](=O)[O-])cc1OC	12%	21µM*	?	?	?	6%
c1ccc(-c2nnc(C(c3ccccc3)c3ccccc3)o2)cc1	21%	26µM*	0%	18µM*	15%	-8%
CCOC(=O)c1ccc(NS(=O)(=O)c2c(C)nc3sccn3c2=O)cc1	?	16µM*	9%	16µM*	9%	-18%
O=C1C(=C2SCCCS2)CC/C1=C\c1ccc(F)cc1	4.5µM*	?	134%	?	?	3.5µM*
NC(=O)CN1CCC(NC(=O)c2ccc(Cl)cc2)CC1	nt	nt	19%	nt	nt	nt
CCOc1cc(CNC(=O)c2ncoc2-c2ccc(OC)cc2)cc(OCC)c1OCC	nt	nt	0%	nt	nt	nt
COc1ccccc1C(=O)Nc1ccnn1C1CCN(c2cnccn2)CC1	nt	nt	30%	nt	nt	nt
CC[C@]12c3[nH]c4ccccc4c3CCN1C(=O)C(CC(=O)NCCCn1ccnc1)C[C@@H]2C(=O)N1CCN(C(=O)C2CC2)CC1 (some centres not stated)	nt	4%	-19%	3%	14%	nt
CC(O)CNc1nc2c(c(=O)n(C)c(=O)n2C)n1Cc1ccccc1Br (configuration not stated)	nt	nt	33%	nt	nt	nt
O=C(c1ccc(Nc2nc3ccccc3n3nnnc23)cc1)N1CCN(c2cccc(C(F)(F)F)c2)CC1	nt	?	0%	18µM*	nt	nt
Cc1cc(C(=O)CN2C(=O)C(=O)N(CC(C)C)C2=O)c(C)n1-c1ccccc1F	25%	8%	-17%	2%	?	-8%
SMILES	RORg inh	DT40 TDP1 CPT	ALOX12 inh	DT40 TDP1 no CPT	ELG1 DNA repair	Gal4-VP16 FLuc
COc1ccc(S(=O)(=O)NCCc2csc(-c3ccc(F)cc3)n2)cc1F	nt	23µM*	-26%	26µM*	nt	nt
Fc1c(CSC(=S)N2CCOCC2)cccc1CSC(=S)N1CCOCC1	-14%	?	13%	?	23µM*	-1%
CCC(=O)N1CCN(c2ccc(NC(=O)COc3ccc(CC)cc3)cc2)CC1	-13%	-19%	-3%	21µM*	-15%	-20%
Cc1ccc(-n2c(C)cc(C3N=C(N)Nc4nc5ccccc5n43)c2C)c(C)c1 (configuration not stated)	-32%	21µM*	?	23µM*	-9%	6%
Cc1ccc2oc(=O)c3cc(C(=O)Nc4ccc(F)cc4F)sc3c2c1	nt	?	-44%	26µM*	nt	nt
COc1cc(CCN=Cc2cc(Cl)cc(Cl)c2O)c([N+](=O)[O-])cc1OC	nt	?	-4%	?	nt	nt
CN(Cc1ccccc1)c1nc2c(c(=O)[nH]c(=O)n2C)n1CCCc1ccccc1	?	29µM*	?	35µM*	?	-12%
COc1ccc(CCNC(=O)C(C(=O)c2ccccc2)n2cc(Cl)ccc2=O)cc1OC (configuration not stated)	-11%	-12%	-8%	-21%	10%	-7%
CN(/N=C/c1ccco1)C1=NS(=O)(=O)c2ccccc21	-3%	-5%	-2%	9%	-2%	-12%
Cc1nc([N+](=O)[O-])c(Br)n1CC(=O)c1cccc([N+](=O)[O-])c1	1%	15µM*	?	16µM*	17%	-7%
O=C(OCc1nc2ccccc2o1)c1cccc(S(=O)(=O)N2CCCCCC2)c1	nt	nt	-7%	nt	nt	nt
CCOC(=O)Nc1ccc2c(c1)N(CCCN(C)C)c1ccccc1CC2	-9%	23µM*	-21%	?	?	0%
O=C(CCc1ccccc1)NC(NC(=S)Nc1ccc(Cl)cc1)C(Cl)(Cl)Cl (configuration not stated)	-30%	8.2µM*	-30%	4.6µM*	0%	?
